This note sets out measurements from PubChem BioAssay (EPA / NIEHS).

Inconclusive results are not listed. Activity calls are given as the source filed them. How the source made its calls: active means hit-call score of the fitted dose curve at least 0.9, where 1 is the maximum; inconclusive means response in the unintended direction; inactive means score below 0.9.

For experiment [1], the target named is human Insulin Receptor (InsR), INSR (gene 3643) (UniProt P06213). The experiment in a line: NVS_ENZ_hInsR: NovaScreen (NVS) Enzymatic Assay for human Insulin Receptor (InsR) (AID 2283168). The essentials: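 Cell-free enzyme assay read 1 h post-dose by fluorescence after substrate/product mobility-shift separation. Duplicate 25 uM primary screen, then singleton concentration-response up to 50 uM for compounds passing threshold; loss of signal vs DMSO.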

Experiment [2] concerns the target human Janus Kinase 2 (Jak2), JAK2 (gene 3717) (UniProt O60674). The experiment in a line: NVS_ENZ_hJak2: NovaScreen (NVS) Enzymatic Assay for human Janus Kinase 2 (Jak2) (AID 2283169). The essentials:
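Single-point duplicate screen at 25 uM, with hits run in concentration series to a 50 uM top dose. Substrate-product separation by mobility shift with fluorescence detection, 1 h post-dosing; DMSO baseline.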

Experiment [3] deals with human c-Jun N-terminal Kinases (JNK2), MAPK9 (gene 5601) (UniProt P45984). The experiment in a line: NVS_ENZ_hJNK2: NovaScreen (NVS) Enzymatic Assay for human c-Jun N-terminal Kinases (JNK2) (AID 2283171). In outline: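 Chemicals first tested in duplicate at 25 uM, then in singleton concentration series up to 50 uM, against extracted JNK2 enzyme. Activity loss read by fluorescence with mobility-shift separation 1 h post-dose; DMSO baseline.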

The target of experiment [4] is human MAP Kinase-Activated Protein Kinase 2 (MAPKAPK2), MAPKAPK2 (gene 9261) (UniProt P49137). The experiment in a line: NVS_ENZ_hMAPKAPK2: NovaScreen (NVS) Enzymatic Assay for human MAP Kinase-Activated Protein Kinase 2 (MAPKAPK2) (AID 2283178). In outline: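 Chemicals screened in duplicate at 25 uM, then to 50 uM top concentration in concentration-response, against recombinant human MAPKAPK2; substrate conversion read 1 hr post-dosing by fluorescence after electrophoretic mobility-shift separation, loss-of-signal relative to DMSO.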
Sequence of human MAP Kinase-Activated Protein Kinase 2 (MAPKAPK2), MAPKAPK2 (gene 9261) (P49137 whole entry, looked up): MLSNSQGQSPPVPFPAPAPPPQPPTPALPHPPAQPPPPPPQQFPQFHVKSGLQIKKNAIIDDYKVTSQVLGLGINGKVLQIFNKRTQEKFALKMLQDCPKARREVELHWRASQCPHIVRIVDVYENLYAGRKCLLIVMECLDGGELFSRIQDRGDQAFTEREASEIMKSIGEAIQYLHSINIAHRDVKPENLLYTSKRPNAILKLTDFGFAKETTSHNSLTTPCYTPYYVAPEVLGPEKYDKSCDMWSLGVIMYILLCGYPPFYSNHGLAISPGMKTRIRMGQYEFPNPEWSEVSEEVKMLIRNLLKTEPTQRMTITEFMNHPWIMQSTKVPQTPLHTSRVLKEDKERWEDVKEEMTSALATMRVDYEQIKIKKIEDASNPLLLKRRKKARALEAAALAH

Sequence of human c-Jun N-terminal Kinases (JNK2), MAPK9 (gene 5601) (P45984 whole entry, looked up): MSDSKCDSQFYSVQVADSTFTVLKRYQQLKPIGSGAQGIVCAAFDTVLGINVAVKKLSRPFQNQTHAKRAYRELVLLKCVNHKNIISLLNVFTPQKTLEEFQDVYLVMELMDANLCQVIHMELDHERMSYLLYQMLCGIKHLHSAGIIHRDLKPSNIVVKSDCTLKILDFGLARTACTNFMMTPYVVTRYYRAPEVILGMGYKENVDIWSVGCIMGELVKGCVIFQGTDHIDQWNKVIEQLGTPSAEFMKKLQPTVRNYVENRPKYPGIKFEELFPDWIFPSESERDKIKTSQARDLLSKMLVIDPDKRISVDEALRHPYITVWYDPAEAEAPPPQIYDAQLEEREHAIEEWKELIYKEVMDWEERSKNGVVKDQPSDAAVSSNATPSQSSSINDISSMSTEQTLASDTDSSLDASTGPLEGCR
Sequence of human Janus Kinase 2 (Jak2), JAK2 (gene 3717) (O60674 whole entry, looked up): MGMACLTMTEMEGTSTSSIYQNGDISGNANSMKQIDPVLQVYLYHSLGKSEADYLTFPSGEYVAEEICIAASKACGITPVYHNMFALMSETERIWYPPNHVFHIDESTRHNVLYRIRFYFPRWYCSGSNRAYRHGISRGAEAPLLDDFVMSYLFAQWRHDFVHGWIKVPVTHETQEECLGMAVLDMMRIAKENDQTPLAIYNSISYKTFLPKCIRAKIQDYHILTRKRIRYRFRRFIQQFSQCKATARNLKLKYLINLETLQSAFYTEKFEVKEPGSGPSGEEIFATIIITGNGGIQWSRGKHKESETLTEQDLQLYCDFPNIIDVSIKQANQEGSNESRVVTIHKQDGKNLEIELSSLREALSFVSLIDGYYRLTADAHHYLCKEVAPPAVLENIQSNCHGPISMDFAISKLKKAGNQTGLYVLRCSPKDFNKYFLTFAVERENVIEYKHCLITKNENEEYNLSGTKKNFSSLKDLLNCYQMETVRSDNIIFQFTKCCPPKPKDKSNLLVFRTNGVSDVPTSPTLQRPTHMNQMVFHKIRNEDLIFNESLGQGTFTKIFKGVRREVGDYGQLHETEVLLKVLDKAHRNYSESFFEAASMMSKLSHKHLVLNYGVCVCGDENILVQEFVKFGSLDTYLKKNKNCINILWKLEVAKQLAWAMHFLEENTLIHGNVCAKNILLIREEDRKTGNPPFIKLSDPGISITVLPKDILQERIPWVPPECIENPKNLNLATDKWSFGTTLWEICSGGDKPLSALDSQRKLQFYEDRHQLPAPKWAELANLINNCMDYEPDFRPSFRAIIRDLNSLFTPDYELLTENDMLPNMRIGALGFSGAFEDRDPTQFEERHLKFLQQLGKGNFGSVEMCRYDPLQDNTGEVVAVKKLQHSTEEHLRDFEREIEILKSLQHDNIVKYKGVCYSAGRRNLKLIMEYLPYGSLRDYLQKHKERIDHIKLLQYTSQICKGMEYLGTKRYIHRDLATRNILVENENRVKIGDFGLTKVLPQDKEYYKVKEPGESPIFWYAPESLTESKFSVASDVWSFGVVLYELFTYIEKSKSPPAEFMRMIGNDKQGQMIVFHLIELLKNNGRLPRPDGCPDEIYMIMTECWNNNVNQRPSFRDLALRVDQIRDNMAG
Sequence of human Insulin Receptor (InsR), INSR (gene 3643) (P06213 whole entry, looked up): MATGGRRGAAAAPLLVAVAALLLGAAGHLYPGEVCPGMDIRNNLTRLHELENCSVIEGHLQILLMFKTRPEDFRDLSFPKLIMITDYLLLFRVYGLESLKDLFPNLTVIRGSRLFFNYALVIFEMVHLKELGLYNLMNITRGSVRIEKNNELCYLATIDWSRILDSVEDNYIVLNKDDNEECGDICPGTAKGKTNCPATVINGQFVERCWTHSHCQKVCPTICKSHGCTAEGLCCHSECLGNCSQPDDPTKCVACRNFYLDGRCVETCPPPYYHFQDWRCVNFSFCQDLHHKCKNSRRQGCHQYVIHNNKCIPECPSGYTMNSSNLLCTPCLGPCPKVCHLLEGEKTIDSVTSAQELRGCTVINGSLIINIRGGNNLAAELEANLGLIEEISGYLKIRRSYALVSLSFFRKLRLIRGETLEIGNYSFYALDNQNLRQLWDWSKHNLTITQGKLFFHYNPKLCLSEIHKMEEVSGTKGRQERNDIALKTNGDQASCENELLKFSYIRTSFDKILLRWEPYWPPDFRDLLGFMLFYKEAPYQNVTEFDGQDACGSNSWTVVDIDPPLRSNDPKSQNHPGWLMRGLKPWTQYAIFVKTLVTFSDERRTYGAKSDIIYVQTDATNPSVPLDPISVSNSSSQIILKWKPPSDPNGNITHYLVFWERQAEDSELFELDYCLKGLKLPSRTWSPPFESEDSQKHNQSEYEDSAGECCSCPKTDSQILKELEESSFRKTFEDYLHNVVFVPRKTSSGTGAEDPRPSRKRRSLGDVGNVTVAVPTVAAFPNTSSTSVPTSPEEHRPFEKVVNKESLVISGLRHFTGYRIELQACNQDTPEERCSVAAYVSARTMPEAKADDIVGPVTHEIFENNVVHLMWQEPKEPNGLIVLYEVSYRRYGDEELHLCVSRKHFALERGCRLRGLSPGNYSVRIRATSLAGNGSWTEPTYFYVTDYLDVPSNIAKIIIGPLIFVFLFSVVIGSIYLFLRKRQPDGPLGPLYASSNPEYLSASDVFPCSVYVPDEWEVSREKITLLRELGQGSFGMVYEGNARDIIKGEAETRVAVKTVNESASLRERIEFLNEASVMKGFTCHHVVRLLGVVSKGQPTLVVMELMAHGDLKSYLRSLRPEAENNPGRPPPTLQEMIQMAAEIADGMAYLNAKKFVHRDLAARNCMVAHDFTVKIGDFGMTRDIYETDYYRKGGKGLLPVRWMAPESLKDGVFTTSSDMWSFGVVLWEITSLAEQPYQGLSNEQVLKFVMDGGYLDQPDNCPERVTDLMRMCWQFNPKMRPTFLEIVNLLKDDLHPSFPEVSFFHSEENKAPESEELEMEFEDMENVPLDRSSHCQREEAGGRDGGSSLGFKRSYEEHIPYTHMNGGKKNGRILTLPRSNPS

For `COCCOCCOCCOC`, the call in experiment [1] was inactive.

For `CC[C@H]1CC[C@H](NCc2cc3c(cc2OC)[C@H]2C[C@H]2C(=O)N3C)[C@H](c2ccccc2)N1`, the compound was classed as inactive in experiment [2].

Consider `O=C(O)CC(O)C(=O)O` (stereo unspecified), for which, in experiment [2], the outcome was inactive.

In the case of `O=C(O)c1cccc(N(Cc2cccnc2)c2ccc(OC(F)F)c(OC(F)F)c2)c1`, in experiment [3], the AC50 (commonly the concentration at which the activity in the assay is half-maximal) was 4.96 µM (active).

In the case of `Cn1c(=O)cc(Oc2ccc(F)cc2F)c2cnc(NCC(C)(C)O)nc21`, the AC50 in experiment [3] is 0.00703 µM (active).

In the case of `Nc1ccc(Nc2ccccc2)cc1`, the compound was called inactive in experiment [4].
